Laboratory results reported in PubChem BioAssay AID1984 (Sanford-Burnham Center for Chemical Genomics, 2009).
About 35 (0.01%) of roughly 290,000 compounds were called active.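 How the source made its calls: active means EGFP signal decrease of at least 30% at 10 µM or well 3 SD below plate mean, unless failing retest; inactive means the rest, including hits failing retest or dose response.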 The full list was thinned out, with actives kept by preference.

Target: p/CIP-EGFP fusion (nuclear receptor coactivator 3, mouse) (UniProt Q05BA5)
Experiment: p/CIP-EGFP fusion destabilizers, primary screen, fluorescence, F442A cells (AID 1984)
Conditions: 16 h, at 10 µM, stronger effect = higher value

p/CIP-EGFP fusion (nuclear receptor coactivator 3, mouse), sequence (Q05BA5 1-1403): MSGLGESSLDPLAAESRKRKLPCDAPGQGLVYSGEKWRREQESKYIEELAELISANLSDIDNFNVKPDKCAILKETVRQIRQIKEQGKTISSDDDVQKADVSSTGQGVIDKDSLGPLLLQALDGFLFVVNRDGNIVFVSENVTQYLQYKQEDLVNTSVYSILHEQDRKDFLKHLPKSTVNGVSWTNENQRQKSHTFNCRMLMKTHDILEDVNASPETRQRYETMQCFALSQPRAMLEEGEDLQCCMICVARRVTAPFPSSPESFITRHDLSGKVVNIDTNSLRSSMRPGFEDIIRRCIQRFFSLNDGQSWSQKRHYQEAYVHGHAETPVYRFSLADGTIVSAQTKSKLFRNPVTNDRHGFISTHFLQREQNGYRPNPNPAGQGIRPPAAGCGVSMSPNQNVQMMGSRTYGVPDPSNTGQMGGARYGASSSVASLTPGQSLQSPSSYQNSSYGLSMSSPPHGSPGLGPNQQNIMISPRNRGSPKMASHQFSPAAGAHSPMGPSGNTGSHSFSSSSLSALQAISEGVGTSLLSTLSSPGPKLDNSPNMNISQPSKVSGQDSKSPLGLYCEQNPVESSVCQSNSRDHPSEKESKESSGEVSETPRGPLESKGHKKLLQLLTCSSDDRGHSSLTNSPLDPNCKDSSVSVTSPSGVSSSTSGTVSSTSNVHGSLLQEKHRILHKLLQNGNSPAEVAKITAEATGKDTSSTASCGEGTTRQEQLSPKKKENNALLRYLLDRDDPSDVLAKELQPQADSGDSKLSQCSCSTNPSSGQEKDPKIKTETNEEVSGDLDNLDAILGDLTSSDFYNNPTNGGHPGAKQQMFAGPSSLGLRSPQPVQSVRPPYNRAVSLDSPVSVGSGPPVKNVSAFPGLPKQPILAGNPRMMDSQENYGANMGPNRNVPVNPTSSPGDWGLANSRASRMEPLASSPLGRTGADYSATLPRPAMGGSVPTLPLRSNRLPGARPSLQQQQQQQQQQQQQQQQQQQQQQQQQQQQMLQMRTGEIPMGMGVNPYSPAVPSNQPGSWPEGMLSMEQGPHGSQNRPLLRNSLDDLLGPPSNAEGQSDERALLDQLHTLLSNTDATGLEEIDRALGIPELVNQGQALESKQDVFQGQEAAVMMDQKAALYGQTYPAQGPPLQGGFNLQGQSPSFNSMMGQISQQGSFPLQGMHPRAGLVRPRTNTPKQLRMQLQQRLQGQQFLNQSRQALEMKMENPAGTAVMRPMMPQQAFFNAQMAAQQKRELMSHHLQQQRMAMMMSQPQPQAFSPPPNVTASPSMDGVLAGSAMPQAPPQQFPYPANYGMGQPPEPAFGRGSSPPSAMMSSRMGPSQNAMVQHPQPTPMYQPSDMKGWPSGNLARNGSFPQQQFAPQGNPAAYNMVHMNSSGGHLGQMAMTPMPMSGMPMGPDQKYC

Compound	decrease of EGFP signal
C/C(CC(=O)NCc1ccc(Cl)cc1)=N\NC(=O)COc1ccc(C)cc1Br	2.8% (inactive)
CC(Sc1nnnn1C)C(=O)NC(=O)NC1CCCCC1 (configuration not stated)	12.9% (inactive)
COc1cc(C2C(N3C(=O)c4ccccc4C3=O)C(=O)N2c2ccc(C)c(C)c2)cc(OC)c1OC (configuration not stated)	8.2% (inactive)
CCCN(CCC)c1nc2c(C)cccn2c(=O)c1/C=C1/SC(=S)N(Cc2ccco2)C1=O	-656% (inactive)
O=C(c1ccc(Cl)cc1)N1N=C(c2ccccn2)CC1(O)C(F)(F)F (configuration not stated)	1.2% (inactive)
O=C(Nc1cccc(-n2cnnn2)c1)c1cccnc1	2.8% (inactive)
COc1ccc(N2CCN(C(=O)c3cccs3)CC2)cc1	-8% (inactive)
COc1cc(CCC(=O)Nc2ccncc2Cl)cc(OC)c1OC	-2.4% (inactive)
O=C(NCc1cccc(C(F)(F)F)c1)c1cccc(S(=O)(=O)N2CCN(Cc3ccccc3)CC2)c1	-8.5% (inactive)
N#CC(C#N)=CN=c1ccn(Cc2ccc(Cl)cc2Cl)cc1	-1.4% (inactive)
COc1ccccc1NC(=O)CSc1nnc(CNC(=O)c2ccccc2F)o1	-0.3% (inactive)
COc1ccc(-c2n[nH]c3c2CN(C(=O)c2ccc(F)cc2)CC3)cc1	-14.3% (inactive)
CN(C)S(=O)(=O)c1cccc(NC(=O)COC(=O)C2(c3ccccc3F)CCCC2)c1	-3% (inactive)
O=C(CCc1nnc(Cc2ccc3c(c2)OCO3)o1)NCCc1ccccc1Cl	-7.8% (inactive)
CC(C)(C)c1ccc(C(=O)N2CCN(CCNC(=O)C(=O)Nc3ccc(F)cc3)CC2)cc1	-21.5% (inactive)
COc1cccc(OCC(O)CNC(=O)c2oc3c(C)c(C)ccc3c2C)c1 (configuration not stated)	-15.6% (inactive)
CC(=O)[C@@]12O[C@@H]1C[C@H]1[C@@H]3CC[C@H]4C[C@@H](O)CC[C@]4(C)[C@H]3CC[C@@]12C	-26.4% (inactive)
CCCCn1c(N)c(N(CCOC)C(=O)c2oc3ccc(OC)cc3c2C)c(=O)[nH]c1=O	9.8% (inactive)
Cc1[nH]c2ccccc2c1C(=O)CN1CCCC(C)C1 (configuration not stated)	-10.8% (inactive)
CCOc1ccc(CN(C)C(=O)c2ccc(=O)[nH]c2)cc1	5.1% (inactive)
CS/C(=C\C(=O)c1ccco1)Nc1ccccc1Cl	-2.4% (inactive)
Cc1nc(-c2ccc(F)cc2)c(CC(=O)N2CCN(S(=O)(=O)c3ccc(F)cc3)CC2)s1	5.1% (inactive)
COc1ccc(OC)c(C(=O)NC(CC(N)=O)c2ccc(N3CCC(N4CCCCC4)CC3)c([N+](=O)[O-])c2)c1 (configuration not stated)	-7.7% (inactive)
CC(C)c1ccc(S(=O)(=O)N2CCC3(CC2)OCCO3)cc1	0.3% (inactive)
O=C(C[n+]1cc(Br)cc2ccccc21)c1ccc(F)cc1	-1.9% (inactive)
CCCCC(O)(CCCC)C(=O)NN(C(=O)CCl)c1ccccc1	-2.8% (inactive)

Compound	decrease of EGFP signal
CC1CCN(C(=O)c2ccccc2NC(=O)Cc2ccccc2)CC1	-1.7% (inactive)
CCCCC(=O)Nc1nnc(S(=O)(=O)N(C)Cc2ccco2)s1	0.2% (inactive)
O=C(NCCc1ccccc1)c1ccc2c(c1)N(Cc1ccccc1)CCS2	5.5% (inactive)
CCCC1(C(=O)OCC)NC(c2ccc(N(C)C)cc2)C2C(=O)N(c3ccc4c(c3)OCCO4)C(=O)C21 (configuration not stated)	-13.2% (inactive)
CCc1cccc(NC(=O)CCCN2C(=O)C(c3ccccc3)Oc3cccnc32)c1 (configuration not stated)	4.5% (inactive)
CN(Cc1ccccc1Cl)C(=O)C1CCC(=O)N(CCc2cccc(F)c2)C1 (configuration not stated)	-8.9% (inactive)
Cc1nn(-c2ccccc2)c(Cl)c1/C=N/NC(=O)c1nn(C)cc1[N+](=O)[O-]	-5.8% (inactive)
COc1ccc(C2Nc3ccccc3C(=O)N2c2ccc(Cl)cc2)cc1Cn1cc([N+](=O)[O-])cn1 (configuration not stated)	-4.3% (inactive)
NC(=O)c1cc(S(=O)(=O)N2CCCC2)ccc1OCc1ccc(F)cc1	-4.5% (inactive)
COc1ccc(NC(=O)CSc2nc(SC)ns2)c(OC)c1	-9.3% (inactive)
O=C(NCCC1=CCCCC1)c1ccc(Cl)c([N+](=O)[O-])c1	-6.4% (inactive)
O=Cc1c(NCCCN2CCCC2=O)c2ccccc2[nH]c1=O	-1.8% (inactive)
Cc1cc(S(=O)(=O)NC2CCCC2)ccc1-n1cnnn1	-8.5% (inactive)
CC(Oc1cc2oc(=O)c3c(c2cc1Cl)CCCC3)C(=O)NCc1ccncc1 (configuration not stated)	-2.1% (inactive)
CC(C)(C)OC(=O)NC(Cc1ccccc1)C(=O)NC(CSC1CCCCO1)C(=O)NN (configuration not stated)	1% (inactive)
C=CCc1cc(C)ccc1OCCCn1ccnc1	10.1% (inactive)
CCc1ccc(Oc2coc3cc(O)ccc3c2=O)cc1	-7.6% (inactive)
CCOc1ccccc1N1CCN(C(=O)c2ccc3[nH]c(C)c(C)c3c2)CC1	6.3% (inactive)
COc1cc2ccccc2cc1C(=O)Nc1ccccc1C	-1.6% (inactive)
Cc1cc(-c2nnc(SCC(=O)Nc3ccc(S(N)(=O)=O)cc3)n2N)n[nH]1	-53.2% (inactive)
COc1cccc(NC(=O)N2CCCC2C(=O)NC2CCCCC2)c1 (configuration not stated)	-18.1% (inactive)
Cc1ccc(NC(=S)Nc2ncccc2C)c(C)c1	-3.8% (inactive)
O=C(O)CCCCCNc1ncnc2ccc(Br)cc12	-16.6% (inactive)
NC(=O)C(Cc1ccccc1)NC(=O)C12CC3CC(CC(C3)C1)C2 (configuration not stated)	-4.8% (inactive)
Cn1nccc1C(=O)NC1CCCc2c1cnn2-c1ccc(F)cc1F (configuration not stated)	-26.2% (inactive)
CC(=O)c1cccc(NC(=O)C2CCN(C(=O)c3ccccc3Cl)CC2)c1	4.2% (inactive)
